According to the OligoGym collection:
Also: reference of the scale not given here.

These sequences were tested against ACOT6 (assay: pooled miR-30 sensor sort-seq; sequence = guide strand). Conditions: shRNA.
With TTGATAAGTACAGTGGCTGTGA the sensor-assay potency score (higher = more potent) was 0.402.
Work on TATCCTTGTAATGTAGAGGAGC yielded a sensor-assay potency score (higher = more potent) of -0.764.
In the case of TTACTTTTCCTAGATCATCGAC, the sensor-assay potency score (higher = more potent) was -0.0892.
For TTGGTGATTGTGTTCCTCCAGT, the sensor-assay potency score (higher = more potent) was -0.204.
In the case of TTTAGGAATAATCATATCCTTG, the sensor-assay potency score (higher = more potent) was -0.802.

These sequences were tested against ACRV1 in the same assay as above. Conditions: shRNA.
Work on ATCTTCTTTAACATGCACTGCT yielded a sensor-assay potency score (higher = more potent) of -0.185.
For TCAAAGATCTTCTTTAACATGC, the sensor-assay potency score (higher = more potent) was -0.277.
TAATTTGCATCCTCGTTCCATG gave a sensor-assay potency score (higher = more potent) of -0.581.
For TTCAAAGATCTTCTTTAACATG, the sensor-assay potency score (higher = more potent) was -1.23.
Sequence TTTGCATCCTCGTTCCATGGGA has a sensor-assay potency score (higher = more potent) of 0.226.
TCGACAGCATATAATTTGCATC showed a sensor-assay potency score (higher = more potent) of -1.21.
For TTAGGCTGACTTGATGTTCCTC, the sensor-assay potency score (higher = more potent) was -0.162.
TTCTTTAACATGCACTGCTGGG was tested, and the sensor-assay potency score (higher = more potent) was -0.734.
With TTGCATCCTCGTTCCATGGGAG the sensor-assay potency score (higher = more potent) was 0.0526.
Sequence TTGAACCATGAATTGGAGTTTT has a sensor-assay potency score (higher = more potent) of -1.17.
ATAATTTGCATCCTCGTTCCAT gave a sensor-assay potency score (higher = more potent) of -0.172.
ATTCATATAAGCACATGTGTAG was tested, and the sensor-assay potency score (higher = more potent) was -0.436.
Work on TTTAACATGCACTGCTGGGAAT yielded a sensor-assay potency score (higher = more potent) of -1.59.
Sequence TTTTCCACCTTCAAAGATCTTC has a sensor-assay potency score (higher = more potent) of -0.56.
Sequence TTCGACAGCATATAATTTGCAT has a sensor-assay potency score (higher = more potent) of -0.0881.
TCTTCTTTAACATGCACTGCTG was tested, and the sensor-assay potency score (higher = more potent) was -0.6.
TCTTTAACATGCACTGCTGGGA showed a sensor-assay potency score (higher = more potent) of -0.397.
TGAAGTTTGATGATCTATGGAG gave a sensor-assay potency score (higher = more potent) of 0.139.
Sequence TAGGCTGACTTGATGTTCCTCT has a sensor-assay potency score (higher = more potent) of 0.616.
TAATATTGTGCCTGAAGGCTGT showed a sensor-assay potency score (higher = more potent) of 0.0194.

These sequences were tested against ACSL3 in the same assay as above. Conditions: shRNA.
AATCTTTAAGCATCCATCGGGT was tested, and the sensor-assay potency score (higher = more potent) was -0.577.
Sequence TATCTAAAGTATCACATCCAGG has a sensor-assay potency score (higher = more potent) of -0.889.
In the case of ATACTGTCCAAGAATAACCTTT, the sensor-assay potency score (higher = more potent) was -0.208.
Sequence TTGCTGAAATAGCAGCTTCGGA has a sensor-assay potency score (higher = more potent) of -0.935.
With TTTACTAGTAATGATGTTGGTC the sensor-assay potency score (higher = more potent) was 0.628.
In the case of TTTAGCTTCATGGTAGATGGTT, the sensor-assay potency score (higher = more potent) was 0.468.
TTATCTAAAGTATCACATCCAG gave a sensor-assay potency score (higher = more potent) of -0.397.
For TTTTTGAAGACTGATCTGCTAA, the sensor-assay potency score (higher = more potent) was 0.185.
With TTTTGCTTCATTTTTGTAGTAC the sensor-assay potency score (higher = more potent) was 0.298.
TACTAGTGGAAGATTCTTCAAA showed a sensor-assay potency score (higher = more potent) of -0.312.
Sequence TAAAGTATCACATCCAGGGTAT has a sensor-assay potency score (higher = more potent) of 0.0296.
In the case of TTCTTTACTAGTAATGATGTTG, the sensor-assay potency score (higher = more potent) was 0.0529.
In the case of TTTTCTTGTCTTGACTCGGAGA, the sensor-assay potency score (higher = more potent) was -0.78.
In the case of TAATTCTAGAACATGGGCCAGA, the sensor-assay potency score (higher = more potent) was -0.696.
TATTGTAGTCCCACACTTCGGA gave a sensor-assay potency score (higher = more potent) of 0.568.
